Potency and affinity values are given separately. Values without a mark were called inactive. How the calls were made is not given here.
These molecules were tested against Kelch-like ECH-associated protein 1 (Homo sapiens) + Nuclear factor erythroid 2-related factor 2 (Homo sapiens) (UniProt Q14145+Q16236) (assay: Keap1-Nrf2 protein-protein interaction inhibitors, dose response, biochemical, fluorescence polarization, cherry-picked samples (AID 588683;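 further: Kelch domain of Keap1 binding a fluorescein-labelled 9mer Nrf2 peptide; more negative means stronger inhibition of peptide binding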)). Settings: Keap1/Nrf2 peptide fluorescence polarization, plate reader; series mostly up to 26 µM; activity change, negative = inhibition: at the top concentration.
Kelch-like ECH-associated protein 1 (Homo sapiens) + Nuclear factor erythroid 2-related factor 2 (Homo sapiens), sequence (Q14145 whole entry, looked up, the tested form may be a part): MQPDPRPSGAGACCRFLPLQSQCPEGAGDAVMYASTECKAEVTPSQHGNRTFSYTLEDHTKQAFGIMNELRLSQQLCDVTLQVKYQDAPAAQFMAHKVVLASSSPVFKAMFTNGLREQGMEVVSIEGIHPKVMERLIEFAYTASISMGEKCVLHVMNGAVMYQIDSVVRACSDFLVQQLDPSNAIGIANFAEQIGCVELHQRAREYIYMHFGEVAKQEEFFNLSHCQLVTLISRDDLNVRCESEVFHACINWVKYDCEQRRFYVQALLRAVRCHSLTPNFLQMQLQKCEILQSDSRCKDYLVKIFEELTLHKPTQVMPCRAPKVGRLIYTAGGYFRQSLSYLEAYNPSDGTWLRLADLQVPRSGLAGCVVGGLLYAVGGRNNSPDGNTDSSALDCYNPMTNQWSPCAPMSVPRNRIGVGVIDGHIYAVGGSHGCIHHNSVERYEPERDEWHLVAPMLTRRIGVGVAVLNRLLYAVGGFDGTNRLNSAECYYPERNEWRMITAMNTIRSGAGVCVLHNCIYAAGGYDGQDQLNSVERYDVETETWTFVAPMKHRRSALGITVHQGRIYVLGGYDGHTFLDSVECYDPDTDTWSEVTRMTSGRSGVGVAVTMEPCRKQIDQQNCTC
Kelch-like ECH-associated protein 1 (Homo sapiens) + Nuclear factor erythroid 2-related factor 2 (Homo sapiens), sequence (Q16236 whole entry, looked up, the tested form may be a part): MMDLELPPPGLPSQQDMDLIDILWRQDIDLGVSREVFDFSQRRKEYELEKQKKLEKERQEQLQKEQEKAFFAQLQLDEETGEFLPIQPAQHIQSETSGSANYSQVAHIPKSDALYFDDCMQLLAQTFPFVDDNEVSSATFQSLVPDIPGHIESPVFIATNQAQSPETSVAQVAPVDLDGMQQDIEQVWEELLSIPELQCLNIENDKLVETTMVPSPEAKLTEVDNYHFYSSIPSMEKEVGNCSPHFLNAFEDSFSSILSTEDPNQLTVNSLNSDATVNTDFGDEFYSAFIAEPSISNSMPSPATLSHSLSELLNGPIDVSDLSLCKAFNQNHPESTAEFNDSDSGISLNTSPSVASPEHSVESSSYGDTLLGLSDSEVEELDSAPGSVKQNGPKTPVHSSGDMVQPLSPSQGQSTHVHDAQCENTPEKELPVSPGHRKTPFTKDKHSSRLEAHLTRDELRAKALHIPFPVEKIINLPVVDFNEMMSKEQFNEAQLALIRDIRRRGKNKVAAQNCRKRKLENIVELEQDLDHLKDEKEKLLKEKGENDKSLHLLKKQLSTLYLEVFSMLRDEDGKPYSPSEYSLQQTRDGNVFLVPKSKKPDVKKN
With `COc1cccc(C2=CC(c3cccs3)n3nnnc3N2)c1` (stereo not drawn) the “activity change, negative = inhibition” value was -16.2%.
`CCSc1ncc(Cl)c(C(=O)Nc2ccccc2OC)n1` was tested, and the “activity change, negative = inhibition” value was -8.81%.
In the case of `COc1cc(Cl)c(C)cc1NCC(=O)Nc1cccc(S(=O)(=O)N2CCCC2)c1`, the “activity change, negative = inhibition” value was -4.11%.
With `CCCCCC(=O)N1CCCC1` the “activity change, negative = inhibition” value was -2.92%.
With `CS(=O)(=O)N1CCCC(C(=O)Nc2ccc(F)c(F)c2)C1` (stereo not drawn) the “activity change, negative = inhibition” value was 2.9%.
For `Cc1ccc2cc(CN(CCCO)S(=O)(=O)c3cccc4nsnc34)c(=O)[nH]c2c1C`, the “activity change, negative = inhibition” value was -7.45%.
In the case of `N#CCCN(CCC#N)C(=O)C1c2ccccc2Oc2ccccc21`, the “activity change, negative = inhibition” value was 0.566%.
In the case of `Cc1nn(-c2ccccc2Cl)c(Cl)c1/C=N/Nc1nc2ccccc2s1`, the “activity change, negative = inhibition” value was -4.65%.
For `O=C(Cc1ccc(S(=O)(=O)N2CCOCC2)s1)Nc1nc2c(s1)CCCC2`, the “activity change, negative = inhibition” value was 1.26%.
For `COc1ccc(C(=O)c2ccsc2N)cc1`, the “activity change, negative = inhibition” value was -4.13%.
In the case of `Cc1ccc(S(=O)(=O)NCC(=O)OCC(=O)Nc2ccc3c(c2)OCCO3)cc1`, the “activity change, negative = inhibition” value was -2.89%.
With `Cc1ccc(OC(C)C(=O)N2CCN(c3ccccn3)CC2)cc1` (stereo not drawn) the “activity change, negative = inhibition” value was -5%.
In the case of `COc1cc(CO)ccc1Oc1nc2ccccc2n2cnnc12`, the “activity change, negative = inhibition” value was -3.41%.
In the case of `Cc1ccc(C(=O)N/C(=C\c2ccc(-c3ccccc3[N+](=O)[O-])o2)C(=O)NCCCN(C)C)cc1`, the “activity change, negative = inhibition” value was -4.73%.
With `CCCCC1OC23CCCCC2C(C#N)(C#N)C1(C#N)C(=N)O3` (stereo not drawn) the “activity change, negative = inhibition” value was -8.61%.
For `CCOc1cccc(C2C(C(=O)c3ccc(C)o3)=C(O)C(=O)N2c2nccs2)c1` (stereo not drawn), the “activity change, negative = inhibition” value was -21.9%.
`CC1Cc2cc(/C=C3/SC(N4CCC(C(N)=O)CC4)=NC3=O)ccc2O1` (stereo not drawn) was tested, and the “activity change, negative = inhibition” value was -0.857%.
`O=C1c2cccc3c(N4CCCCC4)ccc(c23)C(=O)N1c1ccccc1O` was tested, and the “activity change, negative = inhibition” value was 72.2%.
With `NC(=O)C1CCN(C2=C(Cl)C(=O)c3ccccc3C2=O)CC1` the “activity change, negative = inhibition” value was -5.27%.
With `CCC(=O)c1cn(CC(=O)Nc2ccc(OC)cc2)c2ccccc12` the “activity change, negative = inhibition” value was 2.85%.
In the case of `CCCCCCOC(=O)C(C#N)c1nc2ccccc2nc1N1CCOCC1` (stereo not drawn), the “activity change, negative = inhibition” value was -1.81%.
In the case of `CCC(C)(C)n1nnnc1C(c1cc2ccc(OC)cc2[nH]c1=O)N1CCc2ccccc2C1` (stereo not drawn), the “activity change, negative = inhibition” value was 5.63%.
For `Cn1nc(C(=O)NNC(=O)Cc2ccc(S(=O)(=O)N3CCOCC3)s2)c2ccccc2c1=O`, the “activity change, negative = inhibition” value was 0.832%.
With `N#C/C(=C\c1ccc[nH]1)C(=O)N1CCCCC1` the “activity change, negative = inhibition” value was -0.671%.
With `CCCCC(CC)C(=O)Oc1ccc(O)c(C(C)(C)C)c1` (stereo not drawn) the “activity change, negative = inhibition” value was -6.25%.
`Oc1[nH]c2ccccc2c1N=Nc1ccccc1` was tested, and the “activity change, negative = inhibition” value was -5.01%.
In the case of `CCC(CNc1cc(OC)cc2cccnc12)NC1CCCCC1` (stereo not drawn), the “activity change, negative = inhibition” value was -15.9%.
`c1ccc(Nc2nc3ccccc3n3nnnc23)cc1` was tested, and the “activity change, negative = inhibition” value was -21.3%.
`CC1=CC(=C2N=C(c3ccccc3)OC2=O)C=C(C)O1` was tested, and the “activity change, negative = inhibition” value was 107%.
In the case of `CC(C)(C)c1ccccc1NC(=O)NC1CCN(Cc2c(F)cccc2Cl)CC1`, the “activity change, negative = inhibition” value was -6.22%.
For `CCCc1cc(NC(=O)COC(=O)c2nccnc2N)n(-c2ccccc2)n1`, the “activity change, negative = inhibition” value was 0.425%.
`CCOc1ccc(C(=O)COC(=O)c2nn(CC)c(=O)c3ccccc23)cc1` was tested, and the “activity change, negative = inhibition” value was -7.02%.
With `COCCCn1c(=NC(=O)c2ccccc2)c(C#N)cc2c(=O)n3cccc(C)c3nc21` the “activity change, negative = inhibition” value was 2.49%.
`O=c1[nH]c(-[n+]2ccccc2)c(/C=N/NC([S-])=Nc2ccccc2)s1` was tested, and the “activity change, negative = inhibition” value was -0.642%.
`COc1cc2c3nnc(-c4ccc(F)cc4)c-3cn(Cc3ccccc3)c2cc1OC` was tested, and the “activity change, negative = inhibition” value was 124%.
For `O=C(C1=NN(c2ccccc2)C2C(=O)N(c3ccccc3)C(=O)C12)c1ccccc1` (stereo not drawn), the “activity change, negative = inhibition” value was 13%.
For `COc1[nH]c(/N=C/c2ccccc2)c(C#N)c1C#N`, the “activity change, negative = inhibition” value was 3.73%.
For `O=C(COC(=O)c1ccc([N+](=O)[O-])s1)Nc1cccc(S(=O)(=O)NC2=NCCCCC2)c1`, the “activity change, negative = inhibition” value was -14.6%.

Reference: PubChem BioAssay AID588683 (Broad Institute, 2011)
